The nature of experiment [1]: CCTE_Padilla_ZF_144hpf_TERATOSCORE: (Legacy) CCTE's 144 Hour Post-fertilization zebrafish Assay Teratoscore, Padilla Lab (AID 2283679; active = hit-call score of the fitted dose curve at least 0.9, where 1 is the maximum; inactive = score below 0.9;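 as to AC50: zebrafish embryos with chorions exposed by immersion from 6-8 hpf to 5 dpf with daily renewal; teratogenicity score from eye scoring of death hatching and malformations at 144 hpf; higher score means more developmental defects relative to DMSO baseline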). An outline of the steps:
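Larvae scored by eye at 144 hpf for death, hatching and malformations after a day in clean Hanks'. Before that, daily-renewed exposure at 80 uM (0.4% DMSO, 26C) from roughly 6-8 hpf through 5 dpf, 4 embryos per chemical.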

Read-out in experiment [2]: Cytochrome P450 3A4 (Homo sapiens) (UniProt P08684)
The experiment can be described thus: CLD_CYP3A4_6hr: CellzDirect (CLD) Gene Expression Assay for xenobiotic metabolism (CYP3A4) at 6 hours (AID 2283680). The essentials:
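CYP3A4 mRNA induction, 6 h after dosing of cultured primary human hepatocytes from two donors, read by quantitative nuclease protection (qNPA, chemiluminescence). Vehicle 0.2% DMSO as baseline; morphology-based cytotoxicity annotated yes/no.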

Read-out in experiment [3]: Glyceraldehyde-3-phosphate dehydrogenase (Homo sapiens) (UniProt P04406)
Put plainly: CLD_GAPDH_6hr: CellzDirect (CLD) Gene Expression Assay for Baseline Control (Glyceraldehyde 3-phosphate dehydrogenase) at 6 hours (AID 2283681).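 Also: active means increased signal relative to DMSO vehicle.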 An outline of the steps:
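GAPDH baseline-control readout from qNPA (S1 nuclease digestion, probe hybridization, chemiluminescence) in lysates of cultured human hepatocytes harvested 6 h post-dosing. Chemicals tested at multiple concentrations versus 0.2% DMSO vehicle; microscopy-based cytotoxicity flagged yes/no.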

Read-out in experiment [4]: xenobiotic metabolism (CYP1A2), CYP1A2 (gene 1544)
The experiment can be described thus: CLD_CYP1A2_24hr: CellzDirect (CLD) Gene Expression Assay for xenobiotic metabolism (CYP1A2) at 24 hours (AID 2283683). The essentials: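 CYP1A2 mRNA induction measured by quantitative nuclease protection (chemiluminescent) in human primary hepatocytes 24 h after multi-concentration chemical dosing with daily fresh solutions. DMSO (0.2%) baseline; positive-direction fitting; morphology-based cytotoxicity noted.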

Read-out in experiment [5]: ABC Transporter (ABCB1), ABCB1 (gene 5243)
Put plainly: CLD_ABCB1_24hr: CellzDirect (CLD) Gene Expression Assay for ABC Transporter (ABCB1) at 24 hours (AID 2283684). An outline of the steps: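 ABCB1 mRNA induction versus 0.2% DMSO vehicle was read by qNPA chemiluminescence at 24 h. Cultured human hepatocytes from two donor preparations received daily fresh dosing, and phase-contrast cytotoxicity calls were annotated alongside the data.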

Read-out in experiment [6]: Glyceraldehyde-3-phosphate dehydrogenase (Homo sapiens) (UniProt P04406)
Put plainly: CLD_GAPDH_24hr: CellzDirect (CLD) Gene Expression Assay for Baseline Control (Glyceraldehyde 3-phosphate dehydrogenase) at 24 hours (AID 2283692). The essentials: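 GAPDH baseline-control readout: qNPA chemiluminescent mRNA signal in human primary hepatocytes harvested 24 h after daily dosing, normalised to 0.2% DMSO with positive fitting direction; cytotoxicity annotated by phase-contrast morphology.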

Read-out in experiment [7]: alkyl and aryl transferase (GSTA2), GSTA2 (gene 2939)
The experiment can be described thus: CLD_GSTA2_24hr: CellzDirect (CLD) Gene Expression Assay for alkyl and aryl transferase (GSTA2) at 24 hours (AID 2283693). The essentials:
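GSTA2 transcript levels were quantified by quantitative nuclease protection assay in primary human hepatocytes 24 h after daily dosing with fresh solutions at multiple concentrations; 0.2% DMSO vehicle as baseline, cytotoxicity flagged morphologically.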

Read-out in experiment [8]: Cytochrome P450 2C19 (Homo sapiens) (UniProt P33261)
The experiment can be described thus: CLD_CYP2C19_48hr: CellzDirect (CLD) Gene Expression Assay for xenobiotic metabolism (CYP2C19) at 48 hours (AID 2283700).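 Also: fitted upward so actives raise CYP2C19 mRNA above the 0.2% DMSO vehicle.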 An outline of the steps: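 CYP2C19 mRNA induction read by chemiluminescent quantitative nuclease protection assay after 48 h, with fresh compound added daily for two days to cultured human liver hepatocytes. Activity fitted upward against 0.2% DMSO vehicle.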

Read-out in experiment [9]: Cytochrome P450 2C19 (Homo sapiens) (UniProt P33261)
Put plainly: CLD_CYP2C19_24hr: CellzDirect (CLD) Gene Expression Assay for xenobiotic metabolism (CYP2C19) at 24 hours (AID 2283687).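 Also: activity means mRNA induction above DMSO vehicle baseline.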 An outline of the steps:
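CYP2C19 mRNA was quantified by qNPA chemiluminescence after 24 h of daily dosing of cultured human primary hepatocytes from two donors; vehicle was 0.2% DMSO, and increases over DMSO baseline were fitted.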

Read-out in experiment [10]: Cytochrome P450 3A4 (Homo sapiens) (UniProt P08684)
The experiment can be described thus: CLD_CYP3A4_24hr: CellzDirect (CLD) Gene Expression Assay for xenobiotic metabolism (CYP3A4) at 24 hours (AID 2283689). The essentials: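 CYP3A4 mRNA induction read by quantitative nuclease protection (chemiluminescence) 24 hr after dosing. Cultured human hepatocytes (two donor preparations) treated daily, vehicle 0.2% DMSO; phase-contrast morphology annotates cytotoxicity.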

Read-out in experiment [11]: ABC Transporter (ABCB1), ABCB1 (gene 5243)
The experiment can be described thus: CLD_ABCB1_48hr: CellzDirect (CLD) Gene Expression Assay for ABC Transporter (ABCB1) at 48 hours (AID 2283695). The essentials: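 ABCB1 mRNA was measured by quantitative nuclease protection assay (chemiluminescence) 48 h after dosing. Human hepatocyte cultures from two separate donors received fresh dosing solutions daily for two days, with 0.2% DMSO as vehicle. Positive-direction fit against DMSO.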

Read-out in experiment [12]: HMG-CoA synthase (HMGCS2), HMGCS2 (gene 3158)
Put plainly: CLD_HMGCS2_6hr: CellzDirect (CLD) Gene Expression Assay for HMG-CoA synthase (HMGCS2) at 6 hours (AID 2283682).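 Also: actives raise HMGCS2 transcript above the 0.2% DMSO vehicle baseline.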 The essentials:
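HMGCS2 transcript induction read by quantitative nuclease protection with chemiluminescence, 6 h after dosing of primary human hepatocytes. Baseline was 0.2% DMSO vehicle; phase-contrast morphology gave a yes/no cytotoxicity annotation.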

Read-out in experiment [13]: Cytochrome P450 2B6 (Homo sapiens) (UniProt P20813)
Put plainly: CLD_CYP2B6_6hr: CellzDirect (CLD) Gene Expression Assay for xenobiotic metabolism (CYP2B6) at 6 hours (AID 2283677).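 Also: actives raise CYP2B6 transcript above DMSO baseline so AC50 marks an inducer.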 An outline of the steps: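 CYP2B6 transcript levels, read by chemiluminescent qNPA, were fitted for increase versus DMSO baseline; cultured human liver hepatocytes from two donor preparations were harvested 6 h after exposure to test chemicals at multiple concentrations.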

Read-out in experiment [14]: Cytochrome P450 2B6 (Homo sapiens) (UniProt P20813)
The experiment can be described thus: CLD_CYP2B6_24hr: CellzDirect (CLD) Gene Expression Assay for xenobiotic metabolism (CYP2B6) at 24 hours (AID 2283686). The essentials:
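qNPA chemiluminescent measurement of mRNA at 24 hours in human primary hepatocyte cultures from two donor preparations, with daily fresh dosing and 0.2% DMSO vehicle as baseline. Morphology-based cytotoxicity flagged yes/no.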

Read-out in experiment [15]: Cytochrome P450 2B6 (Homo sapiens) (UniProt P20813)
Put plainly: CLD_CYP2B6_48hr: CellzDirect (CLD) Gene Expression Assay for xenobiotic metabolism (CYP2B6) at 48 hours (AID 2283699).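 Also: actives raise transcript level above DMSO so potency reflects induction.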 The essentials:
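CYP2B6 transcript induction, read by quantitative nuclease protection (S1 digestion, chemiluminescent detection) 48 h after dosing, is fitted upward against 0.2% DMSO. Cultured human liver primary cells, two donor preparations, received fresh chemical daily over multiple concentrations.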

Experiment [16] in a line: CLD_ACTIN_6hr: CellzDirect (CLD) Gene Expression Assay for Baseline Control (Actin) at 6 hours (AID 2283676).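 Also: active means increased actin mRNA relative to DMSO vehicle.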 The essentials: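 Baseline actin transcript level measured by qNPA (S1 nuclease protection, chemiluminescence) in human hepatocyte cultures 6 h after chemical exposure; 0.2% DMSO vehicle as reference, cytotoxicity noted from morphology.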
Read-out in experiment [17]: glucuronosyltransferase (UGT1A1), UGT1A1 (gene 54658)
Put plainly: CLD_UGT1A1_24hr: CellzDirect (CLD) Gene Expression Assay for glucuronosyltransferase (UGT1A1) at 24 hours (AID 2283696). The essentials: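 UGT1A1 transcript induction was measured by quantitative nuclease protection assay (chemiluminescence) in human hepatocyte cultures 24 h after daily fresh dosing, with 0.2% DMSO as vehicle and baseline.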

The AC50 is the midpoint of the concentration-response curve, whichever way the signal moves.

Results filed as inconclusive are left out. Active and inactive are the calls of the source. The calls were made as follows, unless noted: active = hit-call score of the fitted dose curve at least 0.9, where 1 is the maximum; inconclusive = response in the unintended direction; inactive = score below 0.9.

Sequence of Cytochrome P450 3A4 (Homo sapiens) (P08684 whole entry, looked up): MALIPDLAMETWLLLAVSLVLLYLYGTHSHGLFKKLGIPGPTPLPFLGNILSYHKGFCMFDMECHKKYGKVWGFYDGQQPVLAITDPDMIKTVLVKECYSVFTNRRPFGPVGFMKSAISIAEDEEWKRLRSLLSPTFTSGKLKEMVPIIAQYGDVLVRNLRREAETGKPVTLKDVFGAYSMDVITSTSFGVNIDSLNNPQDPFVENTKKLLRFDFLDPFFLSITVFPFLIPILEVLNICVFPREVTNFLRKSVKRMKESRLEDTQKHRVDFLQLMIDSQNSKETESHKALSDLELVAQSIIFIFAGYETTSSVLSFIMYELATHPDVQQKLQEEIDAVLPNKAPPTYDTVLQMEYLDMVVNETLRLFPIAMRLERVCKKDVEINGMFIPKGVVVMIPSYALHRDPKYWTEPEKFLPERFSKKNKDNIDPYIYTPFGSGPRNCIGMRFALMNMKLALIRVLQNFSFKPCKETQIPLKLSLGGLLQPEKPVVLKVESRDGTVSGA
Sequence of Cytochrome P450 2C19 (Homo sapiens) (P33261 whole entry, looked up): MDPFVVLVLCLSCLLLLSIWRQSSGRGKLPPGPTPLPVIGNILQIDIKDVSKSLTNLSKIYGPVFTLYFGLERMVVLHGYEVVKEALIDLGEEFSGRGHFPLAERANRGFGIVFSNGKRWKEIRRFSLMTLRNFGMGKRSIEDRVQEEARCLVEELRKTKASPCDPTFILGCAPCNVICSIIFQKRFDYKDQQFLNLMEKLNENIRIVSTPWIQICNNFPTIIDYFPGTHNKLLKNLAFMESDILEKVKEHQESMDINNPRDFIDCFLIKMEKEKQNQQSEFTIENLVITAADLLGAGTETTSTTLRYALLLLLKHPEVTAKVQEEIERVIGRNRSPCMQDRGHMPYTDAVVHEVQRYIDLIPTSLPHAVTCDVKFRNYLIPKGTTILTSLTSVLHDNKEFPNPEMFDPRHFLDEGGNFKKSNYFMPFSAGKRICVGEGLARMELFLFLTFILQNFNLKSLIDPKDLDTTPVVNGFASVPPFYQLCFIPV
Sequence of Glyceraldehyde-3-phosphate dehydrogenase (Homo sapiens) (P04406 whole entry, looked up): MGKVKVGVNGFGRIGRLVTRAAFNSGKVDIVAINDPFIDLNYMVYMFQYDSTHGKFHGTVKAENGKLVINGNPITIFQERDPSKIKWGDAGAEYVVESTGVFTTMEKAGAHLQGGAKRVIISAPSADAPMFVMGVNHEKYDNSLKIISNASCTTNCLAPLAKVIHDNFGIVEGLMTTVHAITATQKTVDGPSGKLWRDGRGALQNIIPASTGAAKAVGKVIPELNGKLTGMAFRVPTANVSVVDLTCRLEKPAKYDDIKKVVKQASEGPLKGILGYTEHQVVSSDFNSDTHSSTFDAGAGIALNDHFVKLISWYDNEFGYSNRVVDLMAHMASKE

With `CCCCOC(=O)c1ccccc1C(=O)O`, the call in experiment [1], in experiment [2], in [3], in experiment [4], in experiment [5] and in experiment [6] was inactive. Also, the call in experiment [7] and in [8] was inactive.
For the molecule `CON=C(C(=O)OC)c1ccccc1CON=C(C)c1cccc(C(F)(F)F)c1`, the values for the AC50 in experiment [1] and in experiment [10] were 0.208 µM (active) and 15.6 µM (active), respectively. Moreover, the outcome in experiment [2], in experiment [4], in experiment [9], in experiment [7] and in experiment [11] was inactive.
Take `CNC(=O)Oc1cccc2c1OC(C)(C)O2`: the AC50 in [1] is 50.1 µM (active); in experiment [4] it was 20 µM (active). The call in experiment [2], in experiment [12], in [7], in experiment [11] and in [8] was inactive.
For the molecule `Cc1ccn2nc(S(=O)(=O)Nc3c(F)cccc3F)nc2n1`, the molecule was called inactive in [13], in experiment [1], in experiment [2], in [3], in [4] and in experiment [14]. Besides, the molecule was classed as inactive in experiment [8].
Take `CCC(CC)Nc1c([N+](=O)[O-])cc(C)c(C)c1[N+](=O)[O-]`: the concentration at half-maximal activity (AC50) in [1] was 24.2 µM (active); in experiment [4] it was 33.4 µM (active); in experiment [15], 6.23 µM (active). The call in [3], in [12], in experiment [9], in experiment [7] and in [11] was inactive.
Turning to `C=C(C)[C@H]1Cc2c(ccc3c2O[C@@H]2COc4cc(OC)c(OC)cc4[C@@H]2C3=O)O1`, the result in experiment [16], in experiment [3], in experiment [12], in experiment [5], in experiment [10] and in [7] was inactive. Moreover, the call in experiment [11] and in experiment [8] was inactive. Further, the AC50 in experiment [1] is 0.000155 µM (active).
Consider `CCCOc1nn(C(=O)NS(=O)(=O)c2ccccc2C(=O)OC)c(=O)n1C`, for which the molecule was classed as inactive in [16], in [1], in experiment [3], in experiment [12], in experiment [6] and in [7]. The result in experiment [11], in experiment [17] and in [8] was inactive. The half-maximal activity concentration (AC50) in [10] was 9.43 µM (active).
Regarding `COc1cccc(C(=O)NN(C(=O)c2cc(C)cc(C)c2)C(C)(C)C)c1C`, the molecule was called inactive in [1], in experiment [12], in [11] and in experiment [8]. The figures for the AC50 in experiment [2], in [4] and in experiment [14] were 0.886 µM (active), 32.6 µM (active) and 2.35 µM (active), respectively.

The values are drawn from PubChem BioAssay (EPA / NIEHS).
